From PubChem BioAssay (NCI)
Compounds without any hit were thinned out: in the full panel of roughly 83,000, 20% have a hit.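 Method: cells in 96-well plates; compound added at one concentration; 48 h incubation; percent growth measured; values under 10 scored active.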 Calls of active or inactive are those of the source.

What follows are compounds tested on M14 melanoma (assay: NCI-60 one-dose screen, 48 h (100 = growth as untreated, 0 = no growth, -100 = all killed)). Conditions: 10 µM unless noted.
Protocol: Growth inhibition of the M14 human tumor cell line is measured as a screen for anti-cancer activity. Cells are grown in 96 well plates and exposed to the test compound for 48 hours. Compounds are tested at a single concentration, which is 10^-5 M for most compounds. The reported endpoint is percent growth (GI% or GIPRCNT), where numbers from 0 - 100% represent growth inhibition, and numbers from -100% - 0 represent cell death. For example, a value of 40 represents 60% growth inhibition. A value of 0 means no net growth occurred over the course of the experiment. A value of -40 indicates 40% of cells at the beginning of the experiment died by the end of the experiment. A value of -100 means all cells are dead at the end of the experiment.
NCI-60 Human Tumor Cell Lines Screen was performed using the standard one-dose NCI protocol, which is described in more detail at https://dtp.cancer.gov/discovery_development/nci-60/default.htm.
Compounds with GIPRCNT values below 10 were considered active. Activity score was based on GIPRCNT using the following formula: […]
Score is 0 for GIPRCNT values of 100 or above, 50 for GIPRCNT values of 0, and 100 for GIPRCNT values of -100.

Structure (SMILES)	growth
O=C1CSC(c2ccccc2Cl)N1c1nnc(-c2ccncc2)o1 (stereo not given)	96.8% (inactive)
COc1ccc(/C=C2\CCCC3=C2N=C2SC=NN2C3c2ccc(OC)c(OC)c2)cc1OC (stereo not given)	47.5% (inactive)
COC(=O)c1cc(=O)nc(N/N=C/c2ccccc2O)s1	95.2% (inactive)
CC([C@H]1CCC2C3CCC4C[C@@H](N)CC[C@]4(C)C3CC[C@@]21C)N(C)C (stereo not given in full)	-6.67% (active)
Cc1ccc(C(=O)C(Br)C(Br)c2ccccc2)cc1 (stereo not given)	101% (inactive)
O=c1[nH]c(=S)[nH]c(O)c1/C=C1\C=Nc2ccccc21	92.3% (inactive)
Cc1ccc(NC(=O)CCl)cc1Cl	104% (inactive)
Cc1cc2c(-c3nc4ccccc4n3C)c(O)c(O)cc2c(O)c1-c1c(C)cc2c(-c3nc4ccccc4n3C)c(O)c(O)cc2c1O	34.9% (inactive)
Cc1ccc(C(=O)Nc2ccc(CN3CCN(C)CC3)c(C(F)(F)F)c2)cc1C#Cc1cnc(N)c2ccc(F)cc12	-83.1% (active)
CC(C)C(=O)c1ccc(Cl)s1	101% (inactive)
OCCN1CCCN(CCCN2c3ccccc3Sc3ccc(C(F)(F)F)cc32)CC1	7.54% (active)
Cc1c(C(N)=O)sc2c1c(=O)n(Cc1ccccc1)c1nnc(S(C)(=O)=O)n21	76% (inactive)
COc1cc(OC)c(NC(=O)n2ncc3cc(Nc4ncnc5ccccc45)ccc32)cc1Cl	100% (inactive)
COc1ccc(CNCCCN2C(=O)c3ccc4c5c(ccc(c35)C2=O)C(=O)N(CCCNCc2ccc(OC)c(OC)c2OC)C4=O)c(OC)c1OC	-60.6% (active)
CCCCCCCCc1ccc(CCC(N)(CO)CO)cc1	50% (inactive)
O=Nc1ccc(O)c2ccccc12	-10.8% (active)
CCCCN(CCCC)CCCNc1c2c(nc3ccc(Cl)cc13)CCCC2	98% (inactive)
Cc1ccc(C(=O)NN)cc1	113% (inactive)
CCCCCCCCCC(C)NC(=O)CCl (stereo not given)	107% (inactive)
CCCCCCCCCCCC(=O)OC(C)C(=O)Nc1ccccc1 (stereo not given)	96.9% (inactive)

Structure (SMILES)	growth
Cc1ccc([C@@H]2C[C@H](O)Cc3ccccc3N2)s1	125% (inactive)
NC(CSC(c1ccccc1)(c1ccccc1)c1ccccc1)C(=O)NCC(=O)O (stereo not given)	44.6% (inactive)
N#CCc1ncc(-c2ccc(C(F)(F)F)cc2)c(NC2CCCCCC2)n1	19% [100 µM] (inactive)
O=C(Nc1ccc(-n2cc(-c3ccncc3)c(-c3ccc(Cl)c(O)c3)n2)cc1)Nc1cc(C(F)(F)F)cc(C(F)(F)F)c1	6.9% (active)
COc1ccc(C(O)(c2ccccc2)C(C(=O)O)c2ccccc2)cc1 (stereo not given)	103% (inactive)
COc1ccc(-c2nc(SCC(C)C)nc(Nc3ccccc3)c2C#N)cc1	95.8% (inactive)
COc1ccc(-c2cn3ccnc3c(-c3ccc4ncn(C5CCCCC5)c4c3)n2)cc1	10.8% (inactive)
Cc1c(CN(C)C)cc(C(C)C)cc1C(C)C	108% (inactive)
COc1ccc(-c2nc(N)n(C(=S)Nc3ccccc3)n2)cc1	98.8% (inactive)
CCCCCCC(=O)C(C)C	97.2% (inactive)
COC(=O)C(Cc1cnc[nH]1)N1CC(=O)N2[C@@H](c3ccccc3)SC[C@H]2C1=O (stereo not given in full)	101% (inactive)
COC(c1ccccc1)C(Br)C(=O)c1ccccc1 (stereo not given)	90.6% (inactive)
C=C(NC(=O)[C@H](C(C)C)N(C)c1cccc2[nH]ccc12)C(=O)OC	94.9% (inactive)
COc1ccc(/C=N/c2cc(C(C)(C)C)nn2-c2ccccc2)cc1	115% (inactive)
COc1ccc2nc3cc(Cl)ccc3c(NCCCNC(C)=O)c2c1	44.4% (inactive)
CCCCCCCCCC[N+](C)(C)N	105% (inactive)
CCCCCCCCCCCCCCCC[n+]1cccc(C#N)c1	62% (inactive)
CCCCCCCCCC[N+](C)(C)C	6.8% (active)
CCCCCC(=C/c1ccccc1)/C=N/N=C(N)N	-64.5% (active)
CCCC(C)c1cc(Cc2cc(Cl)cc(Cl)c2O)c(O)c(Cc2cc(Cl)cc(Cl)c2O)c1 (stereo not given)	7.97% (active)
